Records with an inconclusive call do not appear. A call without a number means that no potency is given here. Calls of active or inactive are those of the source. Calls follow the shape of the dose curve; as a rule, active = well fitted activation curve with a large enough effect; inconclusive = small, poorly fitted or top-dose-only effect; inactive = flat fitted curve, though single readings scatter.
assay: qHTS for Inhibitors of Cell Surface uPA Generation: FP59 Counterscreen for Cherry-picked Compounds; conditions: FP59 anthrax toxin cytotoxicity counterscreen, cells; series mostly up to 115 µM

Q: For `Nc1cc(=O)[nH]c(SCC(=O)Nc2cccc([N+](=O)[O-])c2)n1`, which Potency is on record?
A: inactive

Q: For `CN(C)c1ccc(S(=O)(=O)N2CCC(Cc3ccccc3)CC2)cn1`, which Potency is on record?
A: inactive

Q: With `CCN1CCN(Cc2ccc(NC(=O)c3cc(NC(=O)c4cncc(-c5cccs5)c4)cc(OC)c3)cc2C(F)(F)F)CC1` as the compound, how does the Potency read?
A: inactive

Q: For `O=C(CSc1nncs1)NC(=O)NCc1ccco1`, which Potency is on record?
A: inactive

Q: For `Cc1[nH]c2ccc(C(=O)OC(C)C(=O)NC3CCCCC3C)cc2c1C` (centres undefined), which Potency is on record?
A: inactive

Q: With `COc1ccc(C(=O)NNC(=O)Cc2ccc(Cl)cc2)cc1` as the compound, how does the Potency read?
A: inactive

Q: Which Potency does the source give for `CN1CCN(C2=Nc3ccccc3Oc3ccc(Cl)cc32)CC1` here?
A: inactive

Q: For `Cc1ccc(-n2ncc(C(=O)NC3CC3)c2C2CCN(C(=O)OC(C)(C)C)CC2)cc1`, which Potency is on record?
A: inactive

Q: For `COc1ccc2[nH]cc(S(=O)(=O)c3ccc(C(C)C)cc3)c(=O)c2c1`, which Potency is on record?
A: inactive

Q: For `CS/C(=C\[N+](=O)[O-])Nc1ccccc1`, which Potency is on record?
A: inactive

Q: With `O=C(O)CCc1nn2c3ccccc3n(CC(=O)O)c2nc1=O` as the compound, how does the Potency read?
A: inactive

Q: For `COC(=O)[C@H](CC(C)C)N(Cc1ccccc1)S(=O)(=O)N(Cc1ccc(OC)cc1)[C@@H](CC(C)C)C(=O)OC`, which Potency is on record?
A: inactive

Q: Which Potency does the source give for `CCOC(=O)Cn1c(=O)cc(C)c2cccc(C)c21` here?
A: inactive

Q: Which Potency does the source give for `Cc1ccc(-c2nc(CS(=O)(=O)CC(=O)NCc3cccc(F)c3)c(C)o2)cc1` here?
A: inactive

Q: Which Potency does the source give for `CC(C)CCN1C(=O)c2ccc(-c3nc4ccccc4c(=O)o3)cc2C1=O` here?
A: inactive

Q: For `COc1cc2oc(=O)ccc2cc1[C@H](O)[C@@H](O)C(C)(C)O`, which Potency is on record?
A: inactive

Q: Which Potency does the source give for `COCCN(CCOC)c1nc(-c2ccc(C)cc2)nc2ccccc12` here?
A: inactive

Q: With `Cc1cnc(CNC(=O)C2CCC(=O)N(CCc3cccc(F)c3)C2)[nH]1` (centres undefined) as the compound, how does the Potency read?
A: inactive

Q: For `CCOC(=O)C1=CC[C@@H](c2cc3ccc(OC)cc3n2C)N(S(=O)(=O)c2ccc(C)cc2)[C@H]1C(=O)OCC`, which Potency is on record?
A: inactive

Q: Which Potency does the source give for `CN(C)CCNC(=O)Nc1ccc([N+](=O)[O-])cc1` here?
A: inactive

Q: Which Potency does the source give for `O=C(Nc1ccc(N2CCOCC2)cc1)c1ccc(Cl)c(S(=O)(=O)N2CCCC2)c1` here?
A: inactive

Q: With `O=C(c1cc([N+](=O)[O-])cc([N+](=O)[O-])c1)N(c1ccccn1)c1ccccn1` as the compound, how does the Potency read?
A: inactive

Q: Which Potency does the source give for `O=C(Nc1ccc2c(c1)CCC2)Nc1ccc2c(c1)OCO2` here?
A: inactive

Q: With `Cc1c([N+](=O)[O-])c2ccc(O)cc2n1-c1ccccc1` as the compound, how does the Potency read?
A: inactive

Q: Which Potency does the source give for `Cc1ccc2oc(C(=O)N(Cc3ccc(N(C)C)cc3)C3CCS(=O)(=O)C3)c(C)c2c1` (centres undefined) here?
A: inactive

Q: For `CCOc1ccc(CCNC(=O)Cc2ccc(NC3=NC4CS(=O)(=O)CC4S3)cc2)cc1OCC` (centres undefined), which Potency is on record?
A: inactive

Q: For `COC(=O)[C@]1(Cc2ccccc2)N[C@H](CN(C)C(=O)c2ccccc2)[C@@H]2C(=O)N(Cc3ccccc3)C(=O)[C@@H]21`, which Potency is on record?
A: inactive

Q: For `COc1ccc(OC)c(NC(=O)C2CC2c2ccccc2)c1` (centres undefined), which Potency is on record?
A: inactive

Q: Which Potency does the source give for `O=C(O)c1ccccc1/C=N/NC(=S)NC1CCCCC1` here?
A: inactive

Q: Which Potency does the source give for `C=CCNC(=S)NCC=C` here?
A: inactive

Q: Which Potency does the source give for `COc1ccc(C(=O)NCCCN2CCOCC2)cc1` here?
A: inactive

Q: Which Potency does the source give for `COc1ccc(CNCCC2(C(C)C)CCOC(C)(C)C2)cc1` (centres undefined) here?
A: inactive

Q: Which Potency does the source give for `O=C(N/C(=C\c1cccc([N+](=O)[O-])c1)C(=O)N1CCOCC1)c1ccc([N+](=O)[O-])cc1` here?
A: inactive

Q: With `Cc1ccc(S(=O)(=O)NCC(=O)OC(C)C(=O)NCc2ccc3c(c2)OCO3)cc1` (centres undefined) as the compound, how does the Potency read?
A: inactive

Q: Which Potency does the source give for `CCC1(C)NC(=O)N(CC(=O)Nc2sc3c(c2C(N)=O)CCC3)C1=O` (centres undefined) here?
A: inactive

Q: Which Potency does the source give for `COc1cc(NC(=S)NCCc2ccc(S(N)(=O)=O)cc2)c(OC)cc1Cl` here?
A: inactive

Q: For `CCn1c2ccccc2c2n[nH]c(=S)nc21`, which Potency is on record?
A: inactive

Q: For `CCOc1ccc(-n2cnc3scc(-c4ccc(OC)c(OC)c4)c3c2=O)cc1`, which Potency is on record?
A: inactive

Q: For `CC[C@]1(C(=O)OC)[C@H]2C(=O)N(C)C(=O)[C@H]2[C@H]2CN(C)C(=NC3CCCCC3)N21`, which Potency is on record?
A: inactive
